Shown are actives, neighbours in structure and some others; about 6.8% of the full set was active somewhere.
Abs 340nm – compound light absorbance at 340 nm, profiling panel, artefact control, biochemical, MLSMR library, data from PS, PMK, MK assays; compound absorbance at 340 nm, fold over control; fold change at 10 µM; 65,000 tested, under 10 active; AID 708, 2007;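 active = at 10 µM dose, initial 340 nm absorbance at least 2 fold that of control wells; inactive = change under 2 fold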;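 note: initial absorbance extrapolated from kinetic A340 decline of NADH oxidation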
MK inhibit – S. pneumoniae MK inhibitors, primary screen, biochemical, PK/LDH-coupled NADH absorbance | purified MK, PK/LDH-coupled NADH absorbance 340 nm | inhibition, % at 10 µM | mevalonate kinase [Streptococcus pneumoniae D39] | 65,000 compounds, 0.48% hits;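 active = ranked among the strongest by inhibition in the single 10 µM screen, a fixed top-ranked set picked for dose follow-up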
Autofluor 339 – intrinsic fluorescence of library compounds, ex339/em460 – biochemical, MLSMR library, data from DPM-DC assay, artefact control, profiling panel; compound autofluorescence, ex339/em460 nm, NADH buffer; active compounds read high; 1 = no-compound wells, NADH background; 65,000 compounds, 5.5% hits; AID 709, 2007; fluorescence fold increase at 10 µM;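 active = at 10 µM, mean starting fluorescence two-fold or more over control wells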;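 note: signal is the first read of a kinetic run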
NADH coupling – inhibitors of PK/LDH coupling enzymes, profiling panel, artefact control, biochemical, MLSMR library; IC50, µM (titrated, usually from 10 µM); coupled PK/LDH NADH assays, four targets; 65,000 compounds, 0.02% hits;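 active = single-dose screening hits from any of four coupled enzyme assays that gave an IC50 when retested across doses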;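 note: the DPM-DC format reads NADH fluorescence rather than 340 nm absorbance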
Spn PMK inh – S. pneumoniae PMK inhibitors, primary screen, biochemical, mevalonate pathway, pilot trial included | inhibition, % at 10 µM | purified PMK, PK/LDH-coupled NADH absorbance 340 nm | 65,000 compounds, 0.49% hits | phosphomevalonate kinase (Streptococcus pneumoniae D39);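 active = top-ranked compounds by inhibition in the single 10 µM screen, taking a fixed number of the strongest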
DPM-DC inhibit – S. pneumoniae DPM-DC inhibitors, primary screen, biochemical, PK/LDH-coupled NADH fluorescence; purified DPM-DC; calls only at 10 µM; 65,000 compounds, 0.49% hits; AID 556, 2006;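 active = the 320 compounds with the highest percent inhibition in the single-dose primary screen, excluding strongly autofluorescent ones, cut at about 32% in these data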;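 note: kinetic rate of NADH fluorescence loss reporting ADP formed by the decarboxylase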
Large screens that a line does not name were inactive; ! = not active in a repeat; [ ] = another dose, or the depositor's remark.

O=C(NCCCNC(=O)c1ccccn1)c1ccccn1	Spn PMK inh 25.0
COC(=O)C1=CN(C(C)C)C=C(C(=O)OC)C1c1cc2c(cc1Br)OCO2	Autofluor 339 2
Cc1nc2c(=O)n(C)c(=O)[nH]c2n1Cc1ccccc1	none
CNc1oc(-c2ccc(OCc3ccccc3)cc2)nc1C#N	none
CCn1c(CSc2nc(C)cc(C)n2)nnc1SCC(=O)N1CCCc2ccccc21	none
CCCCCCC1CC(CSc2ncn[nH]2)OC1=O (stereo not given)	none
Cc1ccc(Cn2c(=S)[nH]c3ccc(N4CCOCC4)cc3c2=O)o1	Autofluor 339 2.8
Cc1cc(C#N)c(C)n1-c1cc(C(F)(F)F)ccc1N1CCOCC1	none
COc1ccc2c(=O)c3c(=O)n(Cc4ccco4)c(C4CCCCC4)nc3oc2c1	none
O=C(Nc1cccc(F)c1)c1ccc2c(c1)OCO2	none
Cc1cc(NC(=O)c2cc(-c3cccs3)nc3ccccc23)no1	Autofluor 339 2 (not shown: DPM-DC inhibit)
CCCc1nc(N2CCOCC2)c(C#N)c2c1CCCC2	none
c1ccc(-n2ncc3c(N4CCN(c5ccccn5)CC4)nc(N4CCOCC4)nc32)cc1	none
CCNC(=O)c1cc2c(=O)n3cccc(C)c3nc2n1C	Autofluor 339 5 (not shown: DPM-DC inhibit)
CC(C)c1nc2oc3c(NCC4CCCO4)ncnc3c2c2c1COC(C)(C)C2 (stereo not given)	Autofluor 339 3.8 (not shown: DPM-DC inhibit)
CNC(=O)CSc1nnc(-c2ccco2)n1-c1ccccc1OC	none
O=C1OCc2cccc3cccc1c23	Autofluor 339 2.1 (not shown: DPM-DC inhibit)
O=C(CN1C(=O)c2ccccc2C1=O)Nc1ccccc1C(=O)N1CCCC1	none
Cc1nc(NCc2ccco2)c2c3c(sc2n1)CCC3	none
Cn1c(-c2c(N)n(C3CCCC3)c3nc4ccccc4nc23)nc2ccccc21	Autofluor 339 3.82 (not shown: DPM-DC inhibit)
CCn1c(=O)c2cc(C(=O)NCc3cccs3)sc2c2ccccc21	none
CCCCC(=O)Nc1ccc2oc(-c3cccnc3)nc2c1	Autofluor 339 3.9 (not shown: DPM-DC inhibit)
CCOc1cc(N2CCOCC2)c(OCC)cc1NC(=O)Cc1ccc(OC)c(OC)c1	Spn PMK inh 26
COc1ccccc1NC(=O)C1=C(C)NC2=C(C(=O)CCC2)C1c1ccc2c(c1)OCO2 (stereo not given)	Autofluor 339 2.5, DPM-DC inhibit active
COc1ccc2c(c1)c(=O)oc1cc(OCC(=O)NC3CC3)ccc12	Autofluor 339 3.7 (not shown: DPM-DC inhibit)
Cc1cc2oc(=O)c3c(c2cc1OC(=O)c1ccco1)CCCC3	none
Cc1ccc(NC(=O)COS(=O)c2ccc(C)cc2)cc1 (stereo not given)	none
CC1CN(S(=O)(=O)c2cccc(C(=O)OCC(=O)Nc3ccc4c(c3)OCO4)c2)CC(C)O1 (stereo not given)	none
CCOC(=O)N1CCN(C(=O)c2cn(CC(C)C)c(=O)c3c2c2ccccc2n3C)CC1	Autofluor 339 4.18 (not shown: DPM-DC inhibit)
COc1ccc(CCn2c(-c3ccco3)nc3oc4ccccc4c(=O)c3c2=O)cc1	none
Nc1nnc(-c2ccncc2)s1	Autofluor 339 3.88 (not shown: DPM-DC inhibit)
Brc1ccc(-c2cnc(-c3cccs3)o2)cc1	Autofluor 339 4.96 (not shown: DPM-DC inhibit)
CC(=O)N(Cc1cccnc1)Cc1cc2ccc(C)cc2[nH]c1=O	none
COC(=O)c1[nH]c2cccc(OC)c2c1NC(=O)CCN1CCC(C(N)=O)CC1	Autofluor 339 2.86
CCN(CC)CCCNC(=O)c1cc(-c2ccc(Cl)c(Cl)c2)on1	none
Clc1c(-c2nnc3n2CCC3)sc2ccccc12	DPM-DC inhibit active
Cn1c(C(=O)NCc2ccccn2)cc2c(=O)n3ccccc3nc21	Autofluor 339 4.9 (not shown: DPM-DC inhibit)
COc1ccc(-c2nnc(SCC(=O)NC(C)c3ccccc3)o2)cc1OC (stereo not given)	none
COc1ccc(NC(=O)c2nc[nH]c2C(=O)Nc2ccccc2C)cc1	Autofluor 339 3.2
O=C(OCn1nnc2ccccc2c1=O)c1ccc2ccccc2n1	none
CCn1c(=NC(=O)CSC(C)=O)sc2ccccc21	none
CCOc1ccccc1-c1nc(C(N)=O)c2[nH]c(=O)n(-c3ccc(F)cc3)c2n1	Autofluor 339 2.14 (not shown: DPM-DC inhibit)
Clc1ccccc1OCCCCN1CCCC1	MK inhibit 40
CCOC(=O)C1=C(O)C(=O)N(c2ccc(S(N)(=O)=O)cc2)C1c1ccc(OC)cc1 (stereo not given)	Autofluor 339 2.09, Spn PMK inh 35.0
O=C(NCc1ccco1)Nc1ccc(Br)cc1	none
Cc1cc(Oc2ccccc2)nc2ccc(O)cc12	Autofluor 339 2.11 (not shown: DPM-DC inhibit)
COC(=O)c1ccc(C(=O)OC)c(NC(=O)CCc2ccc(C)o2)c1	none
COc1cc2cc(CN(Cc3cccnc3)C(=O)NCc3ccccc3)c(=O)[nH]c2cc1OC	Autofluor 339 4.8 (not shown: DPM-DC inhibit)
O=C(CN(CCN1CCOCC1)C(=O)Cn1nnc(-c2ccc(F)cc2)n1)NC1CCCCC1	Autofluor 339 3.6 (not shown: DPM-DC inhibit)
C/C(Cl)=C\Cn1c(N2CCCCCC2)nc2c1c(=O)n(C)c(=O)n2C	none
COc1ccc(-n2c3c(cc(C(=O)Nc4ccc5c(c4)C(=O)NC5=O)c2=O)C(=O)CCC3)cc1	none
Cc1ccc(C)c(-c2nc3cc(N)ccc3o2)c1	Autofluor 339 2.3, DPM-DC inhibit active[fluoresces]
CCCCN1C2CCCC1CC(NC(=O)c1ccc(OC)c(OC)c1)C2 (stereo not given)	none
O=C(c1cccn2c(=O)c3cc(Cl)ccc3nc12)N1CCN(Cc2ccc3c(c2)OCO3)CC1	Autofluor 339 4.9 (not shown: DPM-DC inhibit)
C/C=C/c1ccc(OCCn2cncn2)c(OC)c1	none
O=C1c2ccccc2NC2(CCCCC2)N1c1ccc(O)cc1	Autofluor 339 3.7 (not shown: DPM-DC inhibit)
CCOC(=O)c1sc(C)c2c1NC1(CCCCC1)NC2=O	Autofluor 339 3.9 (not shown: DPM-DC inhibit)
CC(C)(C)NC(=O)COC(=O)c1snc(C(=O)NC2CCCCC2)c1N	Autofluor 339 2.08 (not shown: DPM-DC inhibit)
c1ccc(CSc2nnc3c(n2)OC(c2ccco2)Nc2ccccc2-3)cc1 (stereo not given)	none
CCCOc1ccc2ccccc2c1/C=N/n1c(C)nnc1-n1nc(C)cc1C	none
O=C(CSc1nc(-c2ccco2)cc(C(F)(F)F)n1)NC1CCCC1	none
Nc1ccc(-c2nc3ccc(N)cc3o2)cc1	Autofluor 339 2.14 (not shown: DPM-DC inhibit)
COc1ccc(-c2cc(-c3ccccc3)nc(N3CCCC3)n2)cc1OC	Autofluor 339 2.2 (not shown: DPM-DC inhibit)
CC1CCc2nc(N)c(C#N)c(-c3cccnc3)c2C1 (stereo not given)	none
CCOC(=O)CSc1nnc(CNC(=O)c2ccc(S(=O)(=O)N3CCCCC3)cc2)n1C	none
CCOC(=O)CC(=O)CSc1ncnc2c1cnn2-c1ccccc1	none
CCn1c(SCC(=O)NCCc2ccc(F)cc2)nnc1-c1cccs1	none
COc1ccccc1-c1cc(C(=O)NC(C)C)no1	none

Source: PubChem (SRMLSC)
